Data as given in PubChem BioAssay (NCATS).
The source made the active and inactive calls. Calls follow the shape of the dose curve; as a rule, active = well fitted curve in the direction sought with a large enough effect; inconclusive = small, poorly fitted or top-dose-only effect, or another doubt; inactive = no such curve, though single readings can be large or run the other way.

biological target: Thyrotropin receptor (Homo sapiens) (UniProt P16473); experiment: qHTS Assay for Antagonists of the Thyroid Stimulating Hormone Receptor (AID 488980); conditions: TSHR-expressing cells, cAMP antagonist read-out; series mostly up to 57.5 µM
Sequence (P16473 whole entry, looked up): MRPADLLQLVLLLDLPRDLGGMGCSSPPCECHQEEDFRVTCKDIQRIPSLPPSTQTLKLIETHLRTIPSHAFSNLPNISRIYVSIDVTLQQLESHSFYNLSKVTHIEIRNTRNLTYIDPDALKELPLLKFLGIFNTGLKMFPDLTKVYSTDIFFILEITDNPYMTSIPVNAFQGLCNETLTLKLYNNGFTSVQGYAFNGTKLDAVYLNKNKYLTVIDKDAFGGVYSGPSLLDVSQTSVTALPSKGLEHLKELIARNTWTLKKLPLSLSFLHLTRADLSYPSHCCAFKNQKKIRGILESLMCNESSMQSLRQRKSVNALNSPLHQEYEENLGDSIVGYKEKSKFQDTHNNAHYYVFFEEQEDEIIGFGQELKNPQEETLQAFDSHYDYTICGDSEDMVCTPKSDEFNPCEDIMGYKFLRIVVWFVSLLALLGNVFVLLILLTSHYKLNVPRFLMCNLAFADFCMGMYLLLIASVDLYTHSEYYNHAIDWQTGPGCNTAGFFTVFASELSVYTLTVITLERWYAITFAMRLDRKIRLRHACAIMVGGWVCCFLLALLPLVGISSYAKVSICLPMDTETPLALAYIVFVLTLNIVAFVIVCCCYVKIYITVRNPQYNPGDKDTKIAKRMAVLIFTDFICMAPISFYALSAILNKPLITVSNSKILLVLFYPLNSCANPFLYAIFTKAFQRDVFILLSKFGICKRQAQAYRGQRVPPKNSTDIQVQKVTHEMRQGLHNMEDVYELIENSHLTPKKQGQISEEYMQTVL
From the text: TSH is an alpha/beta heterodimeric glycoprotein hormone secreted from the anterior pituitary gland which belongs to the glycoprotein hormone family. The actions of TSH are mediated by a seven-transmembrane receptor, which upon TSH binding couples preferentially to the G-alpha (s) protein (Gs), resulting in activation of adenylate cyclase and increase in cyclic adenosine 3', 5' monophosphate (cAMP). The TSH receptor (THSR) is mainly expressed in thyroid follicular cells and regulates their growth and function. This cell based assay was conducted on a TSHR transfected HEK 293 cell line, measuring cAMP stimulation using antibody-based Homogeneous Time Resolved Fluorescence (HTRF).
Our goal is to identify small molecules that will inhibit (antagonize) the thyroid-stimulating hormone receptor (TSHR), a member of the 7 transmembrane-spanning receptor (7TMR) family of cell surface receptors. TSHR-mediated hyperthyroidism is important in thyroid pathology. The development of small molecule antagonists of TSHR may lead to therapeutic approaches for TSHR-mediated hyperthyroidism caused by constitutively activating mutations or stimulating auto-antibodies associated with Graves' disease. Graves' disease is the leading cause of hyperthyroidism and is caused by autoantibodies that stimulate TSHR (TsAbs) causing thyroid growth and unregulated overproduction of thyroid hormones and existing treatments have liabilities (agranulocytosis). In addition, TSHRs are known to be expressed in multiple extrathyroidal tissues including bone, brain, kidney, testis, fat and cells of the immune system but the role of the TSHR in these tissues is not clear. Therefore, TSHR antagonists/inverse agonists could be used as probes of extrathyroidal TSHR function. Finally, TSHR inverse agonists, which are a subclass of antagonists that inhibit agonist-independent (or basal or constitutive) TSHR signaling, could be used to inhibit TSH-independent signaling in patients with recurrent or metastatic thyroid cancer who are receiving thyroid hormone to suppress TSH.
An anti cAMP antibody contains a fluorescent cryptate tag (excitation 337 nm; emission 620 nm) and the acceptor is cAMP-d2 (excitation 620 nm; emission 665 nm). When antibody and cAMP-d2 interact and are excited by a 337 nm light, a FRET occurs resulting in emission at 665 nm. The assay is competition between cAMP-d2 and cAMP (from the cell lysate). The homogeneous protocol allows for one step dispense after stimulation that is automation friendly.
Step, Parameter, Value, Description
1, Cells, 3 uL, 2000 TSHR freshly harvested cells/well 1536 TC treated White solid bottom plate (Cells resuspended in 10 mM HEPES buffered HBSS and 70 uM RO 20-1724)
2, Compound, 23 nL, Libraries and controls
3, Compound, 1 uL, EC80 TSH (4 nM final)
5, Reagent, 2 uL, cAMP antibody diluted 1:20 in lysis buffer
6, Time, 30 minutes, Room temperature
7, Detector, HTRF settings, Viewlux

SMILES	outcome
CC(Cc1ccc(O)cc1)NCC(O)c1cc(O)cc(O)c1 (stereo not given)	inactive
CC(=O)[C@H]1CCC2C3CC[C@H]4C[C@H](O)CC[C@]4(C)C3CC[C@@]21C (stereo not given in full)	inactive
CC(=O)NCCc1c[nH]c2ccccc12	inactive
NC(=NCCC[C@H](N)C(=O)O)N[N+](=O)[O-]	inactive
CCCN1CCC[C@H](c2cccc(O)c2)C1	inactive
NC(CCP(=O)(O)O)C(=O)O (stereo not given)	inactive
CC[C@@]1(O)C(=O)OCc2c1cc1n(c2=O)Cc2cc3ccccc3nc2-1	inactive
C#CCOC(=O)C1=CCCN(C)C1	inactive
CC(C)NC(C)Cc1ccc(I)cc1 (stereo not given)	inactive
C[C@@H](N)Cc1cnc[nH]1	inactive
CN[C@@H](C)[C@H](O)c1ccccc1	inactive
C[C@]12CCC3C(CC[C@H]4C[C@H](O)CC[C@]34C)C1CC[C@@H]2C(=O)CO (stereo not given in full)	inactive
CCCCc1ccc(C(=O)O)nc1	inactive
c1ccc2sc(C3(N4CCCCC4)CCCCC3)cc2c1	inactive
c1ccc(CCCN2CCN(CCOC(c3ccccc3)c3ccccc3)CC2)cc1	inactive
COc1ccc2c(c[n+](C)c3c4cc5c(cc4ccc23)OCO5)c1OC	inactive
C[N+]1(C)C2CCC1CC(OC(=O)C(CO)c1ccccc1)C2 (stereo not given)	inactive
CCCN1CCO[C@@H]2c3cc(O)ccc3OC[C@H]21	inactive
O=C(Cc1ccc(Cl)c(Cl)c1)N1CCCCC1CN1CCCC1 (stereo not given)	inactive
NC(CP(=O)(O)O)C(=O)O (stereo not given)	inactive

SMILES	outcome
CNCCc1c[nH]c2ccc(O)cc12	inactive
CS(=N)(=O)CC[C@H](N)C(=O)O (stereo not given in full)	inactive
CN[C@@H]1C[C@@H](c2ccc(Cl)c(Cl)c2)c2ccccc21	inactive
C[C@]12N[C@H](Cc3ccccc31)c1ccccc12	inactive
CCCN(CCC)[C@@H]1CCc2ccc(O)cc2C1	inactive
NC(=O)CN1CC(O)CC1=O (stereo not given)	inactive
NCCc1c[nH]c2ccc(O)cc12	inactive
NC(N)=NOCCC(N)C(=O)O (stereo not given)	inactive
CNCCc1ccc(O)c(O)c1	inactive
Clc1ccc(C(c2ccc(Cl)cc2)n2cc[n+](CC(OCc3ccc(Cl)cc3Cl)c3ccc(Cl)cc3Cl)c2)cc1 (stereo not given)	inactive
CCCN(CCC)C1CCc2ccc(O)cc2C1 (stereo not given)	inactive
Cn1cnc(CCN)c1	inactive
CC1=NN=C(c2ccc(N)cc2)c2cc3c(cc2C1)OCO3	inactive
CC[C@@H]1C(=O)OC[C@@H]1Cc1cncn1C	inactive
Cc1nc(-c2ccc(-c3ccc(C(=O)N4CCc5cc6c(cc54)C4(CCN(C)CC4)CO6)cc3)c(C)c2)no1	inactive
CN1C2CCC1CC(OC(=O)c1cc(Cl)cc(Cl)c1)C2 (stereo not given)	inactive
COc1cc(C(O)CN)ccc1O (stereo not given)	inactive
Oc1ccc2c3c1O[C@H]1c4[nH]c5c(c4C[C@@]4(O)[C@@H](C2)N(CC2CC2)CC[C@]314)C[C@@]1(O)[C@H]2Cc3ccc(O)c4c3[C@@]1(CCN2CC1CC1)[C@H]5O4	inactive
O=C(O)Cc1cnc[nH]1	inactive
CC(C)Oc1cccnc1N(C)C1CCN(Cc2ccccc2)CC1	inactive
